# Assay results reported in PubChem BioAssay (NCATS).
# “And” between values parts separate entries of the source, which are not always exact repeats. Equal values may be shown once. Inconclusive results are not listed. Some of the results follow. A call without a number means that no potency is given here. The source made the active and inactive calls. Unless noted, the call rests on the fitted dose curve; in most records, active means well fitted curve in the direction sought with a large enough effect; inconclusive means small, poorly fitted or top-dose-only effect, or another doubt; inactive means no such curve, though single readings can be large; an effect the other way counts as inactive or inconclusive.
# Key:
# [1] = biological target: DNA repair nuclease/redox regulator APEX1 (Homo sapiens) (UniProt P27695); assay: qHTS Validation Assay for Inhibitors of the Human Apurinic/apyrimidinic Endonuclease 1 (APE1) (AID 1705; further: potency means the concentration at half of the fitted maximal effect;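 on activity change, negative = inhibition: TAMRA fluorescence gain over two minutes as APE1 cuts a quenched THF abasic duplex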)
# Chain of DNA repair nuclease/redox regulator APEX1 (Homo sapiens) (P27695 whole entry, looked up): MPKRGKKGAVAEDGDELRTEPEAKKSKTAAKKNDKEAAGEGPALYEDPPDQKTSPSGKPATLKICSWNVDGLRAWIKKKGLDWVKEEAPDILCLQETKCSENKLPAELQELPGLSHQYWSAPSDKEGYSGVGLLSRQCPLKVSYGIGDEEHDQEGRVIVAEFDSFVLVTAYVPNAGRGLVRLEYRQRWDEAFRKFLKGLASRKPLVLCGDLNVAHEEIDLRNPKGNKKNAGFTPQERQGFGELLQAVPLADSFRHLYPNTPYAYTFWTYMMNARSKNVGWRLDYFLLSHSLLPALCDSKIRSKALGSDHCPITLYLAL
# Procedure, shortened: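 Human APE1 was preincubated with compound for 15 min at room temperature, then 50 nM (final) THF-abasic double-stranded DNA substrate bearing 5'-TAMRA and 3'-BHQ-2 was added. Incision-driven fluorescence rise (ex 525/em 598 nm) was read kinetically.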
# [2] = Counterscreen for APE1 Inhibitors: Fluorescent Dye Displacement Validation Assay (AID 1707)
# Procedure, shortened: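 Endpoint fluorescence read at 480 nm excitation / 540 nm emission; DNA-binding compounds lower signal by displacing 250 nM Thiazole Orange from 50 nM dsDNA containing a tetrahydrofuran abasic site, Tris-HCl pH7.5 buffer with NaCl and MgCl2.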
# [3] = qHTS for differential inhibitors of proliferation of Plasmodium falciparum line 7G8 (AID 1815);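 further: parasite growth measured after three days of incubation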; further: potency means the concentration at half of the fitted maximal effect
# [4] = qHTS for differential inhibitors of proliferation of Plasmodium falciparum line GB4 (AID 1816); conditions: Potency: Plasmodium falciparum GB4 proliferation inhibition;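 further: parasite growth measured after 72 h incubation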; further: potency means the concentration at half of the fitted maximal effect
# [5] = qHTS for differential inhibitors of proliferation of Plasmodium falciparum line 3D7 (AID 1876); further: potency means the concentration at half of the fitted maximal effect
# [6] = qHTS for differential inhibitors of proliferation of Plasmodium falciparum line D10 (AID 1877);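 further: parasites grown with compound for 72 h before DNA staining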; further: potency means the concentration at half of the fitted maximal effect
# [7] = qHTS for differential inhibitors of proliferation of Plasmodium falciparum line Dd2 (AID 1882); conditions: Potency: Plasmodium falciparum Dd2 proliferation inhibition; further: nearly all actives have a fitted effect of over 65% in size; further: potency means the concentration at half of the fitted maximal effect
# Procedure, shortened: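 SYBR Green DNA fluorescence (ex 485, em 535 nm) after overnight lysis quantifies parasite growth; compound exposure lasted 72 h at 37 C on infected red cells at 2.5% hematocrit, 0.3% parasitemia (final). Artemisinin 0.29 uM and vehicle wells define normalization.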
# [8] = qHTS for differential inhibitors of proliferation of Plasmodium falciparum line HB3 (AID 1886); conditions: Potency: Plasmodium falciparum HB3 proliferation inhibition;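 further: parasites grown with compound for 72 h before SYBR Green readout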; further: potency means the concentration at half of the fitted maximal effect
# [9] = qHTS Assay for Modulators of Human Peripheral Myelin Protein 22 (PMP22) Expression/Activity (AID 1967; active means well fitted curve in the direction sought with a large enough effect in the signal ratio; the % refers to the signal ratio)
# Procedure, shortened: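 MSC80 mouse Schwann cells stably carrying Pmp22 promoter–green click beetle luciferase plus EF-alpha–red luciferase control were dosed for 24h at 37 °C. Dual-colour luminescence was filter-overlap corrected; %Activity came from green/red ratio versus untreated cells.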
# [10] = biological target: Ferritin light chain (Equus caballus) (UniProt P02791); assay: qHTS Validation Assay for Identification of Novel General Anesthetics (AID 2323)
# Chain of Ferritin light chain (Equus caballus) (P02791 2-175 limits assumed): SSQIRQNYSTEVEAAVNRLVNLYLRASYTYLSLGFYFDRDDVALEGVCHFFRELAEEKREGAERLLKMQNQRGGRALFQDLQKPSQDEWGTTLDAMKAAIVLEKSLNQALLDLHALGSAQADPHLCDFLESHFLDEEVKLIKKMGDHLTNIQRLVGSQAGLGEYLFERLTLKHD
# Procedure, shortened: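 Competitive displacement of profluorescent 1-aminoanthracene (1-AMA, 50% saturated solution in PBS) from 10 uM horse-spleen apoferritin. Compounds incubated 10 min at room temperature; fluorescence read at 380 nm excitation/535 nm emission, normalized to free 1-AMA and complex, fitted with four-parameter Hill equation.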
# [11] = biological target: ATP-dependent DNA helicase Q1 (Homo sapiens) (UniProt P46063); assay: qHTS Validation Assay for Inhibitors of RecQ-Like Dna Helicase 1 (RECQ1) (AID 2353); further: potency means the concentration at half of the fitted maximal effect
# Chain of ATP-dependent DNA helicase Q1 (Homo sapiens) (P46063 whole entry, looked up): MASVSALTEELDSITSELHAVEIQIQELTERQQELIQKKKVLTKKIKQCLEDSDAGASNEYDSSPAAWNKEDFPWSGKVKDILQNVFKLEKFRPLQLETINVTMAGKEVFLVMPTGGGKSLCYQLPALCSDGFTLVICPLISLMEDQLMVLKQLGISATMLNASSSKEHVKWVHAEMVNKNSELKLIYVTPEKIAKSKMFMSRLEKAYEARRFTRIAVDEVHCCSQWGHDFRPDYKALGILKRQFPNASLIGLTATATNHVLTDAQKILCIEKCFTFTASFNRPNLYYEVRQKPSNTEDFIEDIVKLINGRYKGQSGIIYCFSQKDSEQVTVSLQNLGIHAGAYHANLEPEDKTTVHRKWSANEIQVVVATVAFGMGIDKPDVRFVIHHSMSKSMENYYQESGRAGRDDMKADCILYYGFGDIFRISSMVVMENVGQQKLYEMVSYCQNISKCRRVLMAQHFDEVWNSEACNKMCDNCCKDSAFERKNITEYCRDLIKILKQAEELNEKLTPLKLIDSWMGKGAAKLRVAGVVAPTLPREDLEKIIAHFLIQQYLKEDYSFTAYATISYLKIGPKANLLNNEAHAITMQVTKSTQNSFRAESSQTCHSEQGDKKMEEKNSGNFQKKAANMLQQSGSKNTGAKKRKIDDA
# Procedure, shortened: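 RECQ1T1 50 nM; forked duplex (20 bp + 30-nt ss tails) 200 nM, ATP 2 mM final; pH 8.0, 2 mM MgCl2, 2.5 ug/ml poly(dI-dC); 15 min compound preincubation; discontinuous kinetic read over 2 h at RT.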
# [12] = biological target: RecQ-like DNA helicase BLM (Homo sapiens) (UniProt P54132); assay: qHTS Validation Assay for Inhibitors of Bloom's syndrome helicase (BLM) (AID 2364)
# Chain of RecQ-like DNA helicase BLM (Homo sapiens) (P54132 whole entry, looked up): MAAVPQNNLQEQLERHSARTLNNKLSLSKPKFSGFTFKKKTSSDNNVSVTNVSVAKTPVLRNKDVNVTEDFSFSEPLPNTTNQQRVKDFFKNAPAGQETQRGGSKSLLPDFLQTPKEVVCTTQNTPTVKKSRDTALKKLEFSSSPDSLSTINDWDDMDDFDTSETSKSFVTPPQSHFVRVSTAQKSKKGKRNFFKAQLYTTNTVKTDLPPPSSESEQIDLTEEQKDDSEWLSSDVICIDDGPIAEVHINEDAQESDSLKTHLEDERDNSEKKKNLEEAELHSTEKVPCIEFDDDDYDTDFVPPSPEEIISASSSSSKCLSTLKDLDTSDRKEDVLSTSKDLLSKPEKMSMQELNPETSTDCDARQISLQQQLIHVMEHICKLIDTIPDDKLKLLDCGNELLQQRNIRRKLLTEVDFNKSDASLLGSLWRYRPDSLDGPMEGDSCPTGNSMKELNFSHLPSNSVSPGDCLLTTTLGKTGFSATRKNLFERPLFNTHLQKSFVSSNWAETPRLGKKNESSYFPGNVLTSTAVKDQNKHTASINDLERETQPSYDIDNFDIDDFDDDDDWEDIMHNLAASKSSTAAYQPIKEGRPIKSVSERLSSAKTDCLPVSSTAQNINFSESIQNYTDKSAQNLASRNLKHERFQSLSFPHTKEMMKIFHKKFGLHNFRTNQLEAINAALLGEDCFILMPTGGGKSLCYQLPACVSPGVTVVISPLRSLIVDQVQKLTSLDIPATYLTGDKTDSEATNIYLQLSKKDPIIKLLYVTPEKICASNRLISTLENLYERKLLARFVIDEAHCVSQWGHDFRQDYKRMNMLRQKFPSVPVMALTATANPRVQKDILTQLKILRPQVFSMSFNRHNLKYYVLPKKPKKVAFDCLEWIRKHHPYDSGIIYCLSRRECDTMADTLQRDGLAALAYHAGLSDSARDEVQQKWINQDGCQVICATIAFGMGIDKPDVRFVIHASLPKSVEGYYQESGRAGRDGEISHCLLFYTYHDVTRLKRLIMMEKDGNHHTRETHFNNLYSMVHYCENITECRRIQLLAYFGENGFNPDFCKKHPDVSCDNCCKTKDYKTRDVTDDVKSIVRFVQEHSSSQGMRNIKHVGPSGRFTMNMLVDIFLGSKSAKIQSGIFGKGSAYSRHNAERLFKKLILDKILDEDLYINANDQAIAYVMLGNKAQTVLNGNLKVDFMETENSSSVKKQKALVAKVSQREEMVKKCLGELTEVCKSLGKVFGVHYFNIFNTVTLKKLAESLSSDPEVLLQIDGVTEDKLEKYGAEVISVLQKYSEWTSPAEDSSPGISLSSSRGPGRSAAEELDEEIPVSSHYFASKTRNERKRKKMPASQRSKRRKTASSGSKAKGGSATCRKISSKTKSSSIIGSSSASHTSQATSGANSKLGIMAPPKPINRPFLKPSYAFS
# Procedure, shortened: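 BLM 50 nM in 25 mM Tris-HCl pH 8.0, 5 mM NaCl, 2 mM MgCl2, 1 mM DTT, 0.01% Tween-20, 2.5 ug/ml poly(dI-dC); 15 min cpd preinc, RT. Start: 200 nM forked DNA + 2 mM ATP (final). TAMRA read, 2 reads 2 h apart.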
# [13] = biological target: Endonuclease 4 (Escherichia coli (strain K12)) (UniProt P0A6C1); assay: Counterscreen for APE1 Inhibitors: qHTS Assay for Inhibitors of Endonuclease IV (AID 2565)
# Procedure, shortened: (§1)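 Enzyme (2 nM) + compound, 15 min RT; add 50 nM TAMRA/BHQ-2 THF-site dsDNA; kinetic read ex525/em598, 3 reads/60 s; activity = read 3 − read 1. Buffer Tris pH 7.5, 50 mM NaCl, 2 mM MgCl2, DTT, Tween-20.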
# [14] = biological target: DNA repair nuclease/redox regulator APEX1 (Homo sapiens) (UniProt P27695); assay: Confirmation qHTS Assay for Inhibitors of the Human Apurinic/apyrimidinic Endonuclease 1 (APE1) (AID 2572);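 further: fluorescence gain from purified APE1 cutting a TAMRA/BHQ-2 THF abasic duplex; nearly all actives have a fitted effect of over 30% in size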
# Procedure, shortened: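 Confirmation qHTS in dose-response format: APE1 exposed to compound 15 min at RT, then reaction started with 50 nM final TAMRA/BHQ-2 abasic substrate. Three fluorescence reads 60 s apart; endpoint minus initial read gives progress.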
# [15] = biological target: Endonuclease 4 (Escherichia coli (strain K12)) (UniProt P0A6C1); assay: Counterscreen for APE1 Inhibitors: qHTS Validation Assay for Inhibitors of Endonuclease IV (AID 1708)
# Procedure, shortened: as §1
# [16] = qHTS for differential inhibitors of proliferation of Plasmodium falciparum line W2 (AID 1883); conditions: Potency: Plasmodium falciparum W2 proliferation inhibition;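 further: parasites grown with compound for 72 h before lysis and staining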; further: potency means the concentration at half of the fitted maximal effect
# [17] = Cytometric Cell-Based qHTS for Inhibitors of the mTORC1 Signaling Pathway in MEF (Tsc2-/-, p53-/-) Cells (AID 2660);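 further: Tsc2 and p53 null MEFs carrying empty vector with compound for 24 h; percent of cells above a phospho-rpS6 to PI ratio cutoff in each well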
# Procedure, shortened: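 Cells are plated, treated with compound for 24 hrs at 37 degree Celsius, then fixed, blocked and immunostained for phospho-rpS6 Ser235/236. Propidium iodide counterstain follows. Per-well % positive cells is derived from the PI-normalized phospho-S6 signal.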
# [18] = High Content Imaging Cell-Based qHTS for Inhibitors of the mTORC1 Signaling Pathway in MEF (Tsc2-/-, p53-/-) Cells (AID 2666);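 further: percent of cells scored positive for phospho-rpS6 Ser235/236 immunostaining by imaging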
# Procedure, shortened: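 Inhibition of rpS6 phosphorylation is measured by immunofluorescence imaging in empty-vector Tsc2-/-, p53-/- mouse embryonic fibroblasts after 24 hrs compound exposure at 37 degree Celsius. Results are reported as % positive cells per well.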
# [19] = qHTS Assay for Lipid Storage Modulators (AID 1519; calls by dose curve); conditions: Drosophila S3 cells, BODIPY lipid droplet/cell ratio, laser cytometry, cells loaded with oleic acid; for activity change, negative = inhibition: at 57.5 µM (top of the series)
# Procedure, shortened: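 Cells seeded at 5,000 per well were treated with compounds over a concentration series and loaded with oleic acid (400 uM, as added). Lipid droplet fluorescence (488 nm excitation, 500-530 nm channel) was read by laser-scanning cytometry and normalized to 20 uM Triacsin C.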
# [20] = measured here: cell count channel max response
# [21] = measured here: lipid channel max response
smiles,measurement,setting,value
CO/N=C(\C(=O)N[C@@H]1C(=O)N2C(C(=O)O)=C(COC(C)=O)CS[C@H]12)c1csc(N)n1 (stereo in doubt),Potency,[1],2.24 µM (active)
same,Potency,[2],inactive
same,Potency,[3],inactive
same,Potency,[4],inactive
same,Potency,[5],inactive
same,Potency,[6],inactive
same,Potency,[7],inactive
same,Potency,[8],inactive
same,outcome,[9],inactive
same,Potency,[10],inactive
same,Potency,[11],10 µM (active)
same,Potency,[12],inactive
same,Potency,[13],inactive
same,Potency,[14],inactive
COC1=C(OC)C(=O)c2ccccc2C1=O,Potency,[1],inactive
same,Potency,[2],inactive
same,Potency,[15],inactive
same,Potency,[3],8.91 µM (active)
same,Potency,[4],10 µM (active)
same,Potency,[5],10 µM (active)
same,Potency,[6],11.2 µM (active)
same,Potency,[16],11.2 µM (active)
same,Potency,[8],11.2 µM (active)
same,Potency,[10],inactive
same,Potency,[11],inactive
COc1ccccc1N1CCN(CCCCNS(=O)(=O)c2cccc3c(N(C)C)cccc23)CC1,Potency,[1],inactive
same,Potency,[2],inactive
same,Potency,[3],7.94 µM (active)
same,Potency,[4],14.1 µM (active)
same,Potency,[5],10 µM (active)
same,Potency,[7],10 µM (active)
same,Potency,[16],3.55 µM (active)
same,Potency,[8],12.6 µM (active)
same,Potency,[10],inactive
same,Potency,[11],inactive
same,outcome,[17],inactive
same,Potency,[18],inactive
CN=c1nc(-c2ccccc2)n(-c2ccccc2)s1,Potency,[1],inactive
same,Potency,[2],inactive
same,Potency,[3],10 µM (active)
same,Potency,[4],10 µM (active)
same,Potency,[7],inactive
same,Potency,[16],10 µM (active)
same,Potency,[10],inactive
same,Potency,[11],inactive
same,Potency,[18],inactive
Nc1ccn([C@@H]2O[C@H](CO)[C@@H](O)[C@@H]2O)c(=O)n1,Potency,[1],inactive
same,Potency,[2],inactive
same,Potency,[3],inactive
same,Potency,[4],inactive
same,Potency,[5],inactive
same,Potency,[6],inactive
same,Potency,[7],inactive
same,Potency,[16],inactive
same,Potency,[8],inactive
same,Potency,[11],inactive
same,Potency,[12],inactive
CN(C)c1ccc(/C=C2\C(=O)Nc3ccccc32)cc1,"activity change, negative = inhibition",[19],0.655% (inactive)
same,max response,[19]; [20],-28.2%
same,max response,[19]; [21],-23.7%
same,Potency,[1],inactive
same,Potency,[3],8.91 µM (active)
same,Potency,[4],12.6 µM (active)
same,Potency,[16],12.6 µM (active)
same,Potency,[8],10 µM (active)
same,Potency,[11],inactive
same,outcome,[17],inactive
CCCCCC(O)c1cccc(OCc2ccc3ccccc3n2)c1 (stereo not drawn),Potency,[1],inactive
same,Potency,[2],inactive
same,Potency,[3],6.31 µM (active)
same,Potency,[4],10 µM (active)
same,Potency,[6],15.8 µM (active)
same,Potency,[7],7.94 µM (active)
same,Potency,[16],6.31 µM (active)
same,Potency,[8],12.6 µM (active)
same,Potency,[11],inactive
CC(C)Cc1ccc([C@H](C)C(=O)O)cc1,Potency,[1],inactive
same,Potency,[2],inactive
same,Potency,[3],inactive
same,Potency,[4],inactive
same,Potency,[5],inactive
same,Potency,[6],inactive
same,Potency,[7],inactive
same,Potency,[16],inactive
same,Potency,[8],inactive
same,Potency,[10],inactive
same,Potency,[11],inactive
same,outcome,[17],inactive
NC[C@@H]1O[C@H](C23CC4CC(CC(C4)C2)C3)Cc2c1ccc(O)c2O,Potency,[1],inactive
same,Potency,[2],inactive
same,Potency,[15],inactive
same,Potency,[3],2 µM (active)
same,Potency,[4],2 µM (active)
same,Potency,[5],2.24 µM (active)
same,Potency,[6],3.16 µM (active)
same,Potency,[7],8.91 µM (active)
same,Potency,[16],2.24 µM (active)
same,Potency,[8],2.82 µM (active)
same,Potency,[11],inactive
same,Potency,[12],inactive
same,Potency,[18],inactive
CC(C)NC[C@H](O)COc1cccc2[nH]ccc12,"activity change, negative = inhibition",[19],1.59% (inactive)
same,max response,[19]; [20],-1.16%
same,max response,[19]; [21],-1.16%
same,Potency,[1],inactive
same,Potency,[2],inactive
same,Potency,[10],inactive
same,Potency,[11],inactive
same,outcome,[17],inactive
same,Potency,[18],inactive
O=Nc1ccc2oc(=O)ccc2c1,Potency,[1],inactive
same,Potency,[2],inactive
same,Potency,[15],inactive
same,Potency,[3],12.6 µM (active)
same,Potency,[5],11.2 µM (active)
same,Potency,[8],12.6 µM (active)
same,Potency,[11],inactive
Cn1cc(C2=C(c3ccc(Cl)cc3Cl)C(=O)NC2=O)c2ccccc21,Potency,[1],35.5 µM (active)
same,Potency,[2],inactive
same,Potency,[3],10 µM (active)
same,Potency,[16],7.08 µM (active)
same,Potency,[12],inactive
same,outcome,[17],inactive
same,Potency,[18],inactive
C#CCN1C(C)=C(C(=O)OC)C(c2cccc([N+](=O)[O-])c2)C(C(=O)OCC)=C1C (stereo not drawn),Potency,[1],inactive
same,Potency,[2],inactive
same,Potency,[3],7.94 µM (active)
same,Potency,[4],7.08 µM (active)
same,Potency,[5],11.2 µM (active)
same,Potency,[6],14.1 µM (active)
same,Potency,[7],12.6 µM (active)
same,Potency,[16],4.47 µM (active)
same,Potency,[8],7.94 µM (active)
same,Potency,[11],inactive
same,outcome,[17],inactive
O=C(/C=C/c1ccc(O)c(O)c1)OCCc1ccccc1,"activity change, negative = inhibition",[19],-2.35% (inactive) and -20.7% (inactive)
same,max response,[19]; [20],-15.3% and -76.7%
same,max response,[19]; [21],-17.2% and -81.3%
same,Potency,[1],inactive
same,Potency,[15],inactive
same,Potency,[3],6.31 µM (active)
same,Potency,[4],5.01 µM (active)
same,Potency,[5],10 µM (active)
same,Potency,[6],12.6 µM (active)
same,Potency,[16],5.01 µM (active)
same,Potency,[8],10 µM (active)
same,Potency,[10],inactive
same,Potency,[11],inactive
